From PubChem BioAssay (NCATS)
Inconclusive results are not listed. Active and inactive are the calls of the source. Unless noted, calls follow the shape of the full dose curve.

Columns and labels:
[1] = molecular target: Lysosomal acid glucosylceramidase (Homo sapiens) (UniProt P04062); assay: Glucocerebrosidase-p2 (AID 348; in the data active = potency below about 10 µM; also: potency is read from the fitted curve at half-maximal effect); conditions: purified GBA, blue fluorogenic substrate, 40 min
Chain of Lysosomal acid glucosylceramidase (Homo sapiens) (P04062 whole entry, looked up): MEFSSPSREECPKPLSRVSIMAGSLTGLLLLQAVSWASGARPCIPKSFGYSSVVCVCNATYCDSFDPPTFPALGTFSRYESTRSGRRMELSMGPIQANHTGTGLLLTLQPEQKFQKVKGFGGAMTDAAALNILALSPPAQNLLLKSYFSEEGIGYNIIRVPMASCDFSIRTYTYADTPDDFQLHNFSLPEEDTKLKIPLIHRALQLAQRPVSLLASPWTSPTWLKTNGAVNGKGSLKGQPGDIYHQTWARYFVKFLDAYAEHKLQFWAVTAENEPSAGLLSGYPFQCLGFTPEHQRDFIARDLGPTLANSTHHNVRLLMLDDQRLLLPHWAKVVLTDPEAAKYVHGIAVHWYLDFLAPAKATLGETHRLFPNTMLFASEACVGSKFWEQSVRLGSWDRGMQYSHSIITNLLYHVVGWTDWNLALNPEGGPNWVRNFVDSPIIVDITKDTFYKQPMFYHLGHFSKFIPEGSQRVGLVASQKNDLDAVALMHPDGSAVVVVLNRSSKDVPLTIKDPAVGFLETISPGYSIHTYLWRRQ
How it was run: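 Compounds titrated from 0.6 nM upwards against 0.2 nM enzyme in pH 5.9 citric acid/KH2PO4, taurocholate, tween-20; blue fluorogenic substrate 80 uM, 40 min room temperature, stopped and read Ex 365/Em 440 for AC50.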

[2] = molecular target: Cytochrome P450 1A2 (Homo sapiens) (UniProt P05177); assay: p450-cyp1a2 (AID 410); conditions: recombinant CYP1A2, luciferin-ME demethylation, luminescence; series mostly up to 57 µM; also: potency is read from the fitted curve at half-maximal effect;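 as to activity change, negative = inhibition: -100% = full effect of reference inhibitor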
Chain of Cytochrome P450 1A2 (Homo sapiens) (P05177 whole entry, looked up): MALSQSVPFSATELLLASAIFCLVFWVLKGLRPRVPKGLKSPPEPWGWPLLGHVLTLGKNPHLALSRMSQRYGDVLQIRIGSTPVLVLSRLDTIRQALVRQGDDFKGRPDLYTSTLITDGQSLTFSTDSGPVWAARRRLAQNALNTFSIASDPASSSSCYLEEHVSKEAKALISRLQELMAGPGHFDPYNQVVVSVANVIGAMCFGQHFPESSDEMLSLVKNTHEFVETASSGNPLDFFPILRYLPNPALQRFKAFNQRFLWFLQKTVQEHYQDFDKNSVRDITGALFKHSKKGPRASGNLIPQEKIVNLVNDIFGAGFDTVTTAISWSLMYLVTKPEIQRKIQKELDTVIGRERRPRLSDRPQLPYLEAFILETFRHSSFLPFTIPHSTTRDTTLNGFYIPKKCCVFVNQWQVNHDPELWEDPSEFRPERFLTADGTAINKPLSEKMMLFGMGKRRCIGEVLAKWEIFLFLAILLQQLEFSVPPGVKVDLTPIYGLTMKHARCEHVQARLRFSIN
How it was run: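 Luminescent readout of luciferin formed from Luciferin-ME by human CYP1A2; data normalized against complete inhibition by 57 uM furafylline. Enzyme 20nM, substrate 100uM at Km, 100mM KPO4 buffer, 60 min reaction at room temperature.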

[3] = Stat Signaling Pathway (AID 446; active = well fitted curve in either direction with a large enough effect, not every such curve was filed as active;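 also: ME-180 cervical cancer cells given 40 pM IL-6 alongside compound; SIE-controlled beta-lactamase reporter measured as 460/530 nm FRET emission ratio; % is scaled to controls: 0 for no effect and ±100 for the full control effect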); conditions: ME-180 SIE beta-lactamase reporter, IL-6 stimulated, 5 h; at 7.69 µM (top of the series) unless noted
How it was run: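 Screening format detects activators and inhibitors alike: ME-180 SIE-bla cells stimulated at 40 pM IL-6 for 5 hrs with compound, then dual-emission beta-lactamase read at 405 nm excitation.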

[4] = molecular target: Glucocorticoid receptor (Homo sapiens) (UniProt P04150); assay: GR-EFC Redistribution (AID 451); conditions: CHO-K1 GR-EFC translocation, beta-gal luminescence, 2 h; also: potency is read from the fitted curve at half-maximal effect
Chain of Glucocorticoid receptor (Homo sapiens) (P04150 whole entry, looked up, the tested form may be a part): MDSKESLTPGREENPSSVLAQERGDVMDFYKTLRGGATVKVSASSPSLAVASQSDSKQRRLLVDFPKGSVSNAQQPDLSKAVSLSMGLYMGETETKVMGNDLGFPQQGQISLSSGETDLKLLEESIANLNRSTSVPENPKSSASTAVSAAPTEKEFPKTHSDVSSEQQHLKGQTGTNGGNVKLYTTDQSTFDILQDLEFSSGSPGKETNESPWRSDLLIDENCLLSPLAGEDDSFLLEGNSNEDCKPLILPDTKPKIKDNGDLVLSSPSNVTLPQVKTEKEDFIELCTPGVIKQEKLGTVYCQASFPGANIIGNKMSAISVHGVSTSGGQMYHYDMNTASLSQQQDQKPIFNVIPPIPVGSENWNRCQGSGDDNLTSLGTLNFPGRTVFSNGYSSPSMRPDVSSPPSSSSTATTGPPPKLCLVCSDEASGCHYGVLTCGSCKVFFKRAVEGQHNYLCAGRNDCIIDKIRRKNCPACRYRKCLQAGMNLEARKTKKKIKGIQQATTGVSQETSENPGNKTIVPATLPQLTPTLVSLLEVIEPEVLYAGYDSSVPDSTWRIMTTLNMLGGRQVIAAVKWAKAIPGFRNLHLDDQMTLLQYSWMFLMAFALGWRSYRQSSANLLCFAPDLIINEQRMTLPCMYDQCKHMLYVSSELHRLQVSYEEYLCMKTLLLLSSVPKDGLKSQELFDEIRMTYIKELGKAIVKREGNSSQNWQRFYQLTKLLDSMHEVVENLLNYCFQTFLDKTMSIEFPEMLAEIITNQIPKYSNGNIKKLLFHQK
How it was run: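 Translocation of GR-ED fusion to nuclear EA restores b-gal, read by luminescence after 1 h room-temperature detection. Engineered CHO-K1 biosensor cells, 1,000/well, exposed 2 h at 37 C to titrations up to 46 uM final.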

[5] = molecular target: Mitogen-activated protein kinase 10 (Mus musculus) (UniProt Q61831); assay: JNK3 AlphaScreen Assay (AID 530; active = well fitted curve in either direction with a large enough effect, not every such curve was filed as active;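 also: kinase came from lysate of stimulated human HepG2 cells; signal reports phosphorylation of biotinylated GST-cJun 1-79 at Ser73 with 10 µM ATP; % is scaled to controls: 0 for no effect and ±100 for the full control effect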); conditions: JNK3 lysate, c-Jun phosphorylation; series mostly up to 57.1 µM
How it was run: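 Compound titrations were preincubated 15 minutes at room temperature with substrate, antibody and pre-activated JNK3-containing HepG2 lysate. Reactions were started with 10 uM ATP and stopped with EDTA-containing bead buffer for AlphaScreen detection.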

[6] = molecular target: 3',5'-cyclic-AMP phosphodiesterase 4B (Homo sapiens) (UniProt Q07343); assay: qHTS Assay for Inhibitors of PDE-IV (AID 607; active = well fitted activation curve with a large enough effect in the main read-out, with a control signal flat, not every such curve was filed as active; also: % of control where 0% means no effect); conditions: HEK293 ACTOne CNG channel cells, membrane potential fluorescence; series mostly up to 22.9 µM
Chain of 3',5'-cyclic-AMP phosphodiesterase 4B (Homo sapiens) (Q07343 whole entry, looked up): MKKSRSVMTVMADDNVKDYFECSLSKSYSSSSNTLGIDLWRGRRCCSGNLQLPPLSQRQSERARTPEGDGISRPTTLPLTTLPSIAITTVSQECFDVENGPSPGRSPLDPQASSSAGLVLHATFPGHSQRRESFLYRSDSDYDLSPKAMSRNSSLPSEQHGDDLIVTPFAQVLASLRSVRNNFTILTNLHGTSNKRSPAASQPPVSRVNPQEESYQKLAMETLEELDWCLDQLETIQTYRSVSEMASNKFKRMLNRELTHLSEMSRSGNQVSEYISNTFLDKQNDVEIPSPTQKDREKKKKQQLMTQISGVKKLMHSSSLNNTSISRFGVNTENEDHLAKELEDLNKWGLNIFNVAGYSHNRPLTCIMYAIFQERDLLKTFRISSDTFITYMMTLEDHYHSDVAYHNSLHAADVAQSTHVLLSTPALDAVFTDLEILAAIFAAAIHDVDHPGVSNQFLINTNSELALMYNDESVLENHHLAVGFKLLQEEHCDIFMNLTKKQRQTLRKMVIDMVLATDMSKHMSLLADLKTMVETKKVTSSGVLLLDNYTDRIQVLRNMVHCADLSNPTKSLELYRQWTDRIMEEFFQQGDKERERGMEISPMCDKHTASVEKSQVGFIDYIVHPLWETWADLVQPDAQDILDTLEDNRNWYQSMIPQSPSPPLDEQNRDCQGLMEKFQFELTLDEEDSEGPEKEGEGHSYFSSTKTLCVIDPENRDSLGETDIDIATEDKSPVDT
How it was run: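 The readout is membrane depolarisation from a cAMP-sensing CNG channel, detected with a potential dye at ex 535/em 590. Cells were HEK293-derived (endogenous PDE-IV) at 1000 cells/well, titrated up to 22.9 uM final.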

[7] = qHTS Assay for Lipid Storage Modulators (AID 1519); conditions: Drosophila S3 cells, BODIPY lipid droplet/cell ratio, laser cytometry, cells loaded with oleic acid; for activity change, negative = inhibition: at 57.5 µM (top of the series)
How it was run: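 Cells seeded at 5,000 per well were treated with compounds over a concentration series and loaded with oleic acid (400 uM, as added). Lipid droplet fluorescence (488 nm excitation, 500-530 nm channel) was read by laser-scanning cytometry and normalized to 20 uM Triacsin C.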

[8] = Primary qHTS for small molecule stabilizers of the endoplasmic reticulum resident proteome: Secreted ER Calcium Modulated Protein (SERCaMP) assay (AID 1508630; active = well fitted curve in the direction sought with a large enough effect; an effect the other way counts as inactive or inconclusive; also: % is scaled to controls: 0 for no effect and ±100 for the full control effect); conditions: SH-SY5Y GLuc-SERCaMP (Gaussia luciferase released on ER calcium loss) secretion, thapsigargin, luminescence; series mostly up to 38.4 µM
How it was run: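 GLuc-SERCaMP-expressing SH-SY5Y cells, pretreated 16 h with compound, are challenged with thapsigargin to empty ER calcium stores; after 4 h, coelenterazine is added directly to the medium and luminescence is imaged.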

[9] = NFAT Signaling Pathway (AID 444; active = well fitted curve in either direction with a large enough effect, not every such curve was filed as active;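 also: carbachol stimulus at about its EC50 of 1 µM final; % is scaled to controls: 0 for no effect and ±100 for the full control effect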); conditions: Jurkat NFAT-bla M1, carbachol, beta-lactamase ratio, 5 h; at 7.69 µM (top of the series) unless noted
How it was run: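 Read-out: CCF4 FRET ratio (460 nm/530 nm) after 1 h RT dye loading, used for %activity and AC50 from titration series. Cells: Jurkat NFAT-β-lactamase/M1 line, treated with compound plus 1 uM carbachol for 5 h, 37 °C.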

[10] = molecular target: Cytochrome P450 3A4 (Homo sapiens) (UniProt P08684); assay: qHTS Assay for Activators of Cytochrome P450 3A4 (AID 885; active = well fitted curve in the direction sought with a large enough effect; an effect the other way counts as inactive or inconclusive; also: nearly all actives have a fitted effect of over 65% in size); conditions: recombinant CYP3A4, Luciferin-PPXE luminescence, 60 min; series mostly up to 57.1 µM
Chain of Cytochrome P450 3A4 (Homo sapiens) (P08684 whole entry, looked up): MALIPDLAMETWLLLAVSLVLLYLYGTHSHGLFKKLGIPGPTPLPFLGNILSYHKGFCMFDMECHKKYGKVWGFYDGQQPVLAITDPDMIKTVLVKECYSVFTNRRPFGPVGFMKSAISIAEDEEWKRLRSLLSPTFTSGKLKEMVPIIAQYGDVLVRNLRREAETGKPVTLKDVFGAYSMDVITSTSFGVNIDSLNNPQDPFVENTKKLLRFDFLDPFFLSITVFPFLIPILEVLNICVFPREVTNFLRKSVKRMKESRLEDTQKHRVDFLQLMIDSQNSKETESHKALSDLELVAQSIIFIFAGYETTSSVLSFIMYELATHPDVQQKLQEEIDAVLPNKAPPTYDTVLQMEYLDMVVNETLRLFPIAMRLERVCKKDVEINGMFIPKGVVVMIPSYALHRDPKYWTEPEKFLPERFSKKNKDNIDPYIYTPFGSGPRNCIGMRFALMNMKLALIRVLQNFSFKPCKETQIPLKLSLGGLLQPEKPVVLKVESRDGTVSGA
How it was run: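 Steps: enzyme/substrate mix dispensed; compound added, 10 min RT; NADPH regeneration solution added, 60 min RT; luciferin detection buffer stops reaction; 20 min later luminescence measured.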

[11] = molecular target: Glucocorticoid receptor (Homo sapiens) (UniProt P04150); assay: GR-GFP Redistribution (AID 450;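 active = compounds whose dose series gives a full or clear partial fitted curve of increased nuclear translocation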; also: potency is read from the fitted curve at half-maximal effect); conditions: U2OS GR-GFP nuclear translocation, laser cytometry, 2 h
[12] = Confirmation and Secondary Assay for Modulators of Hemoglobin Beta Chain Splicing at IVS2 654 locus (AID 910; active = well fitted curve in the direction sought with a large enough effect; an effect the other way counts as inactive or inconclusive;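 also: HeLa cells stably carrying EGFP split by mutant beta-globin IVS2-654 intron; per-well total GFP intensity by laser scanning cytometry after 2-day treatment; % of control where 0% means no effect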); conditions: HeLa EGFP-654 splicing reporter, GFP fluorescence, 48 h; series mostly up to 38.3 µM
How it was run: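 Readout: per-well total peak green fluorescence (488 nm ex, 500–520 nm em) from objects 5–250 µm, reflecting correct splicing of an EGFP-654 reporter. Compounds were applied for 2 days at 37 °C to overnight-plated HeLa EGFP-654 cells; controls were DMSO and 500 nM IVS2-654 PNA.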

[13] = qHTS Assay for Identification of Small Molecule Agonists for Hypoxia Response Element Signaling Pathway (AID 914; active = well fitted activation curve with a large enough effect in the signal ratio, with a control signal flat, not every such curve was filed as active; the % refers to the signal ratio; also: potency is read from the fitted curve at half-maximal effect); conditions: ME-180 (cervical carcinoma) HRE-bla reporter, beta-lactamase ratio, CoCl2, 17 h; activation: stronger effect = higher value
How it was run: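 Compounds in a titration series were added to ME-180 reporter cells alongside an EC50 level of CoCl2. After 17 hours, beta-lactamase activity was read as the 460nm/530nm emission ratio of CCF4, giving AC50 values.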

[14] = Confirmation and Secondary Assay for Modulators of Hemoglobin Beta Chain Splicing at IVS2 705 locus (AID 930; active = well fitted curve in the direction sought with a large enough effect; an effect the other way counts as inactive or inconclusive;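 also: HeLa cells stably expressing the EGFP-705 splicing reporter; GFP fluorescence per well restored by corrected splicing of the IVS2-705 intron in EGFP; % of control where 0% means no effect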); conditions: HeLa EGFP-705 splicing reporter, GFP fluorescence, 48 h; series mostly up to 38.3 µM
How it was run: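 Assay measures total GFP intensity per well in HeLa EGFP-705 cells after 2 days with compound; mis-splicing normally truncates EGFP, so fluorescence indicates corrected splicing.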

[15] = molecular target: Cytochrome P450 2D6 (Homo sapiens) (UniProt P10635); assay: qHTS Assay for Inhibitors and Substrates of Cytochrome P450 2D6 (AID 891; active = well fitted curve in the direction sought with a large enough effect; an effect the other way counts as inactive or inconclusive; also: potency is read from the fitted curve at half-maximal effect; nearly all actives have a fitted effect of over 60% in size); conditions: recombinant CYP2D6, luciferin-ME EGE luminescence; series mostly up to 57.1 µM
Chain of Cytochrome P450 2D6 (Homo sapiens) (P10635 whole entry, looked up): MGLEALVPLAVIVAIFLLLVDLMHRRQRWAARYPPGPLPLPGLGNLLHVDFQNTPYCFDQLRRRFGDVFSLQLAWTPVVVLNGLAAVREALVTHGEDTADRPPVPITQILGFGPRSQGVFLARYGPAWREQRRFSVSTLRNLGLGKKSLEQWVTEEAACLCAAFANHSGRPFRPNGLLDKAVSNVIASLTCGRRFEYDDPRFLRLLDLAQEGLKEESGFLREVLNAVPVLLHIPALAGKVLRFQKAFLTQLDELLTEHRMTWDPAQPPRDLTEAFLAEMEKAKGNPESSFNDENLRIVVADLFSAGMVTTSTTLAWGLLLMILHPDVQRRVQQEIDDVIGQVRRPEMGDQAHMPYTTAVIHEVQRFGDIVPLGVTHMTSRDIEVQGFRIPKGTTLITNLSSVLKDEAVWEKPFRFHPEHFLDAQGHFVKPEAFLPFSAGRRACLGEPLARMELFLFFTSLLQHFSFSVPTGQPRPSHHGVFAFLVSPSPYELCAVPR
How it was run: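 Human CYP2D6 (5 nM) with 30 uM Luciferin-ME EGE (at Km) in 100 mM KPO4, compound preincubated 10 min, then NADPH regeneration system for 60 min at room temperature. Luciferin read by luminescence; normalized to 1.43 uM quinidine.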

[16] = measured here: cell count channel max response
[17] = measured here: lipid channel max response

COc1ccc(C(=O)N2CCC3(CCN(Cc4ccc(C#N)cc4)CC3)CC2)cc1
Potency [1]: > 11.4 µM (inactive) | Potency [2]: 12.6 µM (active) | activity, negative = inhibition [3]: 0.785% (inactive) | Potency [4]: > 46 µM (inactive) | Potency [5]: inactive | Potency [6]: inactive | activity change, negative = inhibition [7]: 1.02% (inactive) | max response [7, 16]: 16.6% | max response [7, 17]: 21% | outcome [8]: inactive

Cn1cccc1C(=O)N1CCC2(CCCN(C(=O)Nc3ccccc3)C2)CC1
Potency [1]: > 11.4 µM (inactive) | activity change, negative = inhibition [9]: -22.5% (inactive) | activity, negative = inhibition [3]: 4.11% (inactive) | Potency [4]: > 46 µM (inactive) | Potency [5]: inactive | Potency [6]: inactive | Potency [10]: inactive | activity change, negative = inhibition [7]: 7.87% (inactive) | max response [7, 16]: 14.7% | max response [7, 17]: 28.5% | outcome [8]: inactive

COc1ccccc1CNc1ncnc2ccc(-c3c(C)noc3C)cc12
Potency [1]: > 11.4 µM (inactive) | Potency [2]: 7.94 µM (active) | Potency [11]: > 46 µM (inactive) | Potency [4]: > 46 µM (inactive) | Potency [5]: inactive | Potency [10]: inactive | Potency [12]: inactive | Potency [13]: 1.26 µM (active) | outcome [14]: inactive | activity change, negative = inhibition [7]: -5.34% (inactive) | max response [7, 16]: -3.01% | max response [7, 17]: -7.6% | outcome [8]: inactive

N#CCCn1c(=O)c(-c2cccs2)nc2cnc(N3CCNCC3)nc21
Potency [1]: > 11.4 µM (inactive) | Potency [11]: > 9.22 µM (inactive) | Potency [4]: > 46 µM (inactive) | Potency [5]: inactive | Potency [6]: inactive | activity change, negative = inhibition [7]: -0.055% (inactive) | max response [7, 16]: 5.4% | max response [7, 17]: 9.49% | outcome [8]: inactive

COCC(=O)N1CCC2(CC1)CCN(c1ncccn1)CC2
Potency [1]: > 11.4 µM (inactive) | Potency [2]: inactive | activity change, negative = inhibition [9]: 16.6% (inactive) | activity, negative = inhibition [3]: -0.157% (inactive) | Potency [4]: > 46 µM (inactive) | Potency [5]: inactive | Potency [6]: inactive | activity change, negative = inhibition [7]: 3.55% (inactive) | max response [7, 16]: 11.8% | max response [7, 17]: 17.5% | outcome [8]: inactive

COc1ccc(C(=O)N2CCC3(CCCN(Cc4ccccc4)C3)CC2)cc1
Potency [1]: > 11.4 µM (inactive) | Potency [2]: inactive | activity, negative = inhibition [3]: -10.9% (inactive) | Potency [4]: > 46 µM (inactive) | Potency [5]: inactive | Potency [6]: inactive | Potency [10]: inactive | Potency [15]: 7.94 µM (active) | activity change, negative = inhibition [7]: 4.53% (inactive) | max response [7, 16]: 1.31% | max response [7, 17]: 6.86% | outcome [8]: inactive

COc1ccc(-n2c(=O)c(-c3cccs3)nc3cnc(N4CCNCC4)nc32)cc1
Potency [1]: > 11.4 µM (inactive) | Potency [2]: 5.01 µM (active) | Potency [11]: > 9.22 µM (inactive) | Potency [4]: > 46 µM (inactive) | Potency [5]: inactive | Potency [6]: inactive | Potency [10]: inactive | activity change, negative = inhibition [7]: 2.69% (inactive) | max response [7, 16]: 3.53% | max response [7, 17]: 6.61% | outcome [8]: inactive
